This is part of a sample that, as a whole, favours compounds with a hit. Of some 83,000 tested, about 20% had one in any assay.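 Method: cells in 96-well plates; compound added at one concentration; 48 h incubation; percent growth measured; values under 10 scored active.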 Values without a mark were called inactive. The source made the active and inactive calls.
The molecules below were run on NCI/ADR-RES ovarian (assay: NCI-60 one-dose screen, 48 h (100 = growth as untreated, 0 = no growth, -100 = all killed)). Conditions: 10 µM unless noted.
Protocol: Growth inhibition of the NCI/ADR-RES human […] tumor cell line is measured as a screen for anti-cancer activity. Cells are grown in 96 well plates and exposed to the test compound for 48 hours. Compounds are tested at a single concentration, which is 10^-5 M for most compounds. The reported endpoint is percent growth (GI% or GIPRCNT), where numbers from 0 - 100% represent growth inhibition, and numbers from -100% - 0 represent cell death. For example, a value of 40 represents 60% growth inhibition. A value of 0 means no net growth occurred over the course of the experiment. A value of -40 indicates 40% of cells at the beginning of the experiment died by the end of the experiment. A value of -100 means all cells are dead at the end of the experiment.
NCI-60 Human Tumor Cell Lines Screen was performed using the standard one-dose NCI protocol, which is described in more detail at https://dtp.cancer.gov/discovery_development/nci-60/default.htm.
Compounds with GIPRCNT values below 10 were considered active. Activity score was based on GIPRCNT using the following formula: […]
Score is 0 for GIPRCNT values of 100 or above, 50 for GIPRCNT values of 0, and 100 for GIPRCNT values of -100.

**Q.** For `COc1cc(F)c(-c2nc3c(C)cccc3n2Cc2c(F)cccc2F)c(F)c1`, which growth is on record?
**A.** The growth was 77.9%.

**Q.** How did the growth turn out when `C=CCn1c(SCC(=O)Nc2ccc(C(=O)/C=C/c3ccc(Cl)cc3)cc2)nnc1-c1cc(OC)c(OC)c(OC)c1` was run?
**A.** The growth was 95.5%.

**Q.** With `COc1ccc(NC(=O)c2sc3nc(C)c(C(C)=O)cc3c2N)cc1` as the molecule, how does the growth read?
**A.** The growth was 98.9%.

**Q.** With `c1ccc2nc(N3CCOCC3)c(N3CCCCC3)nc2c1` as the molecule, how does the growth read?
**A.** Its growth is 100%.

**Q.** Which growth does the source give for `C=C1C(=O)O[C@H]2[C@H]1CC/C(COC(=O)CCCCCCC(=O)OC/C1=C/CC[C@@]3(C)O[C@H]3[C@H]3OC(=O)C(=C)[C@@H]3CC1)=C\CC[C@@]1(C)O[C@@H]21` here?
**A.** Its growth is 46.6%.

**Q.** How did the growth turn out when `COc1ccc2nc(-c3ccc(Cl)cc3)cc(-c3nnc(SCC(=O)Nc4ccc(/C(C)=N\O)cc4)o3)c2c1` was run?
**A.** Its growth is 1.11% (active).

**Q.** `COc1cc(NCC(=O)Nc2cc(Nc3cccc(C(F)(F)F)c3)ncn2)c(Cl)c(OC)c1Cl` was tested. Which growth did it give?
**A.** Its growth is 96.3%.

**Q.** For `O=C1CCC23OC(C(O)c4ccccc4N12)C1C(Br)=NOC13` (stereo not given), which growth is on record?
**A.** The growth was 106%.

**Q.** With `CCSc1ccc(C2C(Br)C(=O)N2c2cc(OC)c(OC)c(OC)c2)cc1` (stereo not given) as the molecule, how does the growth read?
**A.** The growth was 14%.

**Q.** Which growth does the source give for `O=c1nc(-c2ccccc2)c2cc(-c3ccc(N4CCCC4)nc3)ccc2[nH]1` here?
**A.** The growth was 63.9%.

**Q.** `CN(C)C(CNc1oc(-c2cccc3ccccc23)nc1C#N)c1ccco1` (stereo not given) was tested. Which growth did it give?
**A.** Its growth is 94.8%.

**Q.** `COc1cc(C(C)c2ccc3c(ccn3C)c2)cc(OC)c1OC` (stereo not given) was tested. Which growth did it give?
**A.** Its growth is 13%.

**Q.** For `OCCNc1nc(NCCO)nc(Nc2ccc(C3=NN(c4ccc(Cl)cc4)C(c4ccc(Cl)cc4)C3)cc2)n1` (stereo not given), which growth is on record?
**A.** The growth was 73.8%.

**Q.** How did the growth turn out when `O=C(O)C(C(=O)O)c1cccc2ccccc12` was run?
**A.** Its growth is 98.9%.

**Q.** For `C#C[C@@]1(O)[C@@H](CO)O[C@@H](n2cc(F)c3c(N)ncnc32)[C@@H]1O`, which growth is on record?
**A.** Its growth is 4.76% (active).

**Q.** How did the growth turn out when `Nc1c(C(=O)Nc2ccccn2)sc2nc3c(cc12)CCCCC3` was run?
**A.** Its growth is 9.19% (active).

**Q.** How did the growth turn out when `COc1ccc(-c2cn(-c3ccc(Cl)cc3)c(=S)[nH]2)cc1OC` was run?
**A.** Its growth is 37%.

**Q.** For `O=C(O)c1cn(C2CC2)c2cc(N3CCN(Cc4nnc(Nc5ccccc5)o4)CC3)c(F)cc2c1=O`, which growth is on record?
**A.** Its growth is 107%.

**Q.** Which growth does the source give for `CCCn1c(N)c(C(N)=O)sc1=S` here?
**A.** Its growth is 104%.

**Q.** `CCOC(=O)NC(Cc1ccccc1)c1ccccc1` (stereo not given) was tested. Which growth did it give?
**A.** Its growth is 98.2%.

**Q.** How did the growth turn out when `CCCCc1n(Cc2ccc3ccccc3c2)c2ccccc2[n+]1Cc1ccc2ccccc2c1` was run?
**A.** The growth was 63.2%.

**Q.** `O=C(O)c1cn(C2CC2)c2cc(N3CCN(C(=O)CSc4nnc(-c5ccc(Cl)cc5)n4-c4ccccc4)CC3)c(F)cc2c1=O` was tested. Which growth did it give?
**A.** Its growth is 104%.

**Q.** For `Cc1nc(C)c(C)nc1C`, which growth is on record?
**A.** Its growth is 109%.

**Q.** `C=C(C)[C@@H]1CC[C@]2(C(=O)OCCCC[P+](c3ccccc3)(c3ccccc3)c3ccccc3)CC[C@]3(C)[C@H](CC[C@@H]4[C@@]5(C)CC[C@H](OC(=O)C(Cl)Cl)C(C)(C)[C@@H]5CC[C@]43C)[C@@H]12` was tested. Which growth did it give?
**A.** The growth was 52.7%.

**Q.** How did the growth turn out when `CC(=O)c1ccc(NC(=O)CSc2nnc(-c3cc(-c4ccc(Cl)cc4)nc4ccccc34)o2)cc1` was run?
**A.** Its growth is 83.2%.

**Q.** With `CC1CCN(CCCCCOc2ccc3oc4ccccc4c(=O)c3c2)CC1` as the molecule, how does the growth read?
**A.** The growth was 78.3%.

**Q.** For `C[C@H]1[C@H](C)CC[C@]2(C(=O)OCCOCCOCC[P+](c3ccccc3)(c3ccccc3)c3ccccc3)CC[C@]3(C)C(=CC[C@@H]4[C@@]5(C)CC[C@H](OC(=O)C(Cl)Cl)C(C)(C)[C@@H]5CC[C@]43C)[C@H]12`, which growth is on record?
**A.** Its growth is 69%.

**Q.** `CN1CC=C(c2cc(NC(=O)Nc3ccc(Oc4ccnc(NC(=O)C5CC5)c4)c(F)c3)cc(C(F)(F)F)c2)CC1` was tested. Which growth did it give?
**A.** The growth was 44.7%.

**Q.** Which growth does the source give for `CN(C)C1=NCCN1` here?
**A.** The growth was 106%.

**Q.** Which growth does the source give for `CCCn1c2cc(OCc3cn(-c4ccc(Cl)cc4)nn3)ccc2c2ccnc(C)c21` here?
**A.** Its growth is 66.3%.

**Q.** With `Cc1nccc2c3ccc(OCc4cn(-c5ccc(Cl)cc5)nn4)cc3n(CC(C)C)c12` as the molecule, how does the growth read?
**A.** Its growth is 14.1%.

**Q.** With `COc1ccc2oc(=O)cc(-c3nc4ccc(N)cc4[nH]3)c2c1` as the molecule, how does the growth read?
**A.** The growth was 88%.

**Q.** For `O=C(Nc1ccc2ncnc(Nc3ccc(F)c(Cl)c3)c2c1)c1ccccc1`, which growth is on record?
**A.** Its growth is 65.9%.

**Q.** How did the growth turn out when `Nc1ccc2c(c1)C(=O)C(=O)c1c-2nc2ccccn12` was run?
**A.** Its growth is 11.7%.

**Q.** For `COc1cccc(NC(=O)Nc2ccc(Oc3ncnc4[nH]c(C)c(C)c34)cc2)c1`, which growth is on record?
**A.** The growth was 83.5%.

**Q.** For `COc1ccc(C(=S)c2cc(OC)c(OC)c(OC)c2)cc1OC(=O)CCl`, which growth is on record?
**A.** Its growth is 7.4% (active).

**Q.** Which growth does the source give for `CCO/C=N/S(=O)(=O)c1cc2c(cc1Cl)NC=NS2(=O)=O` here?
**A.** The growth was 109%.

**Q.** For `CC1CCN(CCCCCOc2ccc3oc4cc(Cl)ccc4c(=O)c3c2)CC1`, which growth is on record?
**A.** The growth was 70.8%.

**Q.** How did the growth turn out when `COCCOCCOCc1n(Cc2ccc3ccccc3c2)c2ccccc2[n+]1Cc1ccc2ccccc2c1` was run?
**A.** The growth was 105%.

**Q.** Which growth does the source give for `COc1ccc([C@H]2[C@@H](F)C(=O)N2c2cc(OC)c(OC)c(OC)c2)cc1F` here?
**A.** The growth was 8.4% (active).

From PubChem BioAssay (NCI)
